Phagocytosis inh = inhibitors of macrophage phagocytosis, primary screen, imaging, J774A.1 cells, IgG beads | J774A.1 macrophage IgG-bead phagocytosis | 110,000 compounds, 0.07% hits | AID 1029, 2008 | inhibition, % at 5 µM;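 active = inhibition above the mean of the plate negative controls plus 5 SD, cut at about 13% in these data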;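 note: phagocytic index as fraction of beads internalized from green versus red external bead signal; plate controls were DMSO negative control for no effect and cytochalasin-D positive control for full effect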
MRP-1 activ = H69AR viability gain despite doxorubicin, primary screen, MRP-1 activator project, H69AR cells, CellTiter-Glo. viability rescue. viability increase, % at 10 µM. 140,000 compounds, 0.61% hits;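 active = viability gain under doxorubicin at or above a set limit, the compound median plus 3 SD, cut at about 4.7% in these data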;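 note: MRP-1 overexpressing cells given doxorubicin 25 µM after compound pretreatment; 18-22 h compound pretreatment then 72 h with doxorubicin before readout; 0% = doxorubicin-only wells and 100% = vehicle-treated cells without doxorubicin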
MRP reversal = reversal of MRP1-mediated doxorubicin resistance, primary screen, H69AR cells, doxorubicin co-treatment; differential viability (reversal), % at 10 µM; H69AR cells + 2 uM doxorubicin, CellTiter-Glo, 72 h; 85,000 compounds, 0.04% hits; AID 602, 2007;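 active = viability drop by adding the cancer drug above about 55%, with treated viability meeting a 40% cutoff, limit read from the data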;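 note: viability without doxorubicin minus viability with 2 µM doxorubicin for each compound; larger differential means the compound sensitizes cells more to doxorubicin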
Mac1 fbg inh = inhibitors of CD11b/CD18 adhesion to fibrinogen, primary screen, K562 cells, luminescence; ATPlite luminescence; Mn2+ added to activate the integrin; inhibition, % at 10 µM; 93,000 compounds, 0.54% hits; AID 1497, 2009;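 active = primary inhibition of 50% or more at 10 µM, then 40% or more on retest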
SDO1 yeast rescue = growth rescue of sdo1-depleted yeast, primary screen, S. cerevisiae, bone marrow failure model | z-score at 10 µM | AID 817, 2007 | 140,000 compounds, 0.21% hits | S. cerevisiae sdo1-depleted JHY4D growth rescue, OD600 30 h; hits give high values; pdr5 snq2 efflux-pump mutant strain;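 active = z-score above 3 at both the 24 hr and the 30 hr optical density reads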;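 note: z-score against mean and SD of all compound wells on the same plate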
Mac1 fbg enh = enhancers of CD11b/CD18 adhesion to fibrinogen, primary screen, K562 cells, luminescence; Integrin beta-2 (Homo sapiens) + Integrin alpha-M (Homo sapiens), P05107+P11215; ATPlite luminescence; activation, % at 10 µM; 93,000 compounds, 0.07% hits; AID 1499, 2009;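 active = 10 µM primary screen giving 50% or more activity, confirmed by 40% or more on retest at that dose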
Starred values were filed as active, the others as inactive; x = no result shown; + = active, no number; [ ] = another dose, or the depositor's remark. Sampled rows, rich in hits. Any-hit rate of the full collection: about 1.3%.

SMILES	Phagocytosis inh	MRP-1 activ	MRP reversal	Mac1 fbg inh	SDO1 yeast rescue	Mac1 fbg enh
COc1ccc(Cn2c(SCc3ccccc3C)nc3cc(OC)c(OC)cc3c2=N)cc1	-2	-7	x	-3	-2	135*
Cc1ccc(/C=N/NC(=O)CSCc2ccc(Cl)cc2)cc1	-1	6.3*	x	6	-1.4	-2
CCOC(=O)N1CCC(Nc2c(OCC)c(=O)c2=O)CC1	0	0	6	2	0.91	-2
Cc1sc2nc(SCC(=O)N3CCN(CCO)CC3)n(-c3ccccc3)c(=O)c2c1C	+	-1	-14	10	0.71	-5
Cc1cc(C)nc(NN2C(=O)/C(=C/c3ccc(O)cc3)SC2=S)n1	x	7.8*	x	x	-0.7	x
CC1CCc2c(sc3nc(CSc4ncn[nH]4)[nH]c(=O)c23)C1 (configuration not stated)	-8	18*	x	-8	1.2	0
Cc1cc(=O)oc2cc(OCC(=O)Nc3nnc(C(C)C)s3)ccc12	-1	1	27	-6	1	5
COc1cccc(/C=N/NC(=O)CNC(=O)C2COc3ccccc3O2)c1O (configuration not stated)	-8	9.6*	x	x	0.59	x
O=C(Nc1nc(=O)n(C(=O)C2CC2)s1)c1ccccc1	0	6.8*	x	2	-0.3	0
Cc1cc(Nc2ccc(C)c(Br)c2)n2nc(C)nc2n1	x	-4	-7	x	0.21	x
COc1ccc(C(=O)NCc2ccc3c(c2)OCO3)cc1S(=O)(=O)NCc1ccc(Cl)cc1	-5	1	x	x	0.28	x
COc1ccc(S(=O)(=O)Nc2nc3ccccc3nc2NCc2ccc3c(c2)OCO3)cc1	-1	1	x	12	-0.49	0
Cc1ccc(/C=C2\SC(=S)N(CCCC(=O)Nc3ccccn3)C2=O)cc1	x	6.8*	x	x	1.6	x
CCOC(=O)C1(CC/C(C)=N\NC(N)=O)CC(C)OC1=O (configuration not stated)	-8	-1	x	x	0.33	x
Cc1cc(Cl)c(S(=O)(=O)N2CCN(c3ccc(F)cc3)CC2)cc1OCC(=O)NC1CCCCC1	1	-1	-36	94*	-0.78	-6
COc1ccc(OCc2nc3ccc(S(=O)(=O)Nc4ccccc4Cl)cc3[nH]2)cc1	-8	6.0*	x	30	-0.97	17
O=C(c1ccco1)N1CCN(CCCCOc2ccc(F)cc2)CC1	2	-2	x	x	0.27	x
COc1ccccc1C(=O)Nc1ccc2c(c1)OCO2	0	-1	-40	-10	0.4	-2
O=C(NCCCN1CCC(Cc2ccccc2)CC1)C1CC(=O)N(C2CCCCCC2)C1 (configuration not stated)	0	-4	13	-7	0.02	3
COc1cccc(Nc2ccc(C(=O)O)cc2[N+](=O)[O-])c1	x	0	x	-18	0.78	6
O=S(=O)(Nc1nc2ccccc2s1)c1ccc(Br)s1	0	-4	-12	101*	-0.26	-12
CC(C)(C)NC(=O)CCN(/N=C/c1ccc([N+](=O)[O-])o1)C1=NS(=O)(=O)c2ccccc21	-3	-3	x	x	-0.87	x
CCOC(=O)N1CCC(NC(=O)C2CCN(S(=O)(=O)c3cccs3)CC2)CC1	44*	-1	12	-21	0.4	-1
CCOC(=O)Cc1nnc2c(Nc3ccccc3F)nc3nonc3n12	-2	-1	-19	99*	-0.94	-11
COc1cc(NS(=O)(=O)c2ccc(NC(C)=O)cc2)nc(OC)n1	-1	-3	13	-5	0.92	-1
CN(Cc1ccccc1)c1oc(COc2ccccc2F)nc1C#N	1	7.4*	3	10	-1.9	-4
O=C1CCCN1c1cccc(Br)c1	x	3	2	x	-0.25	x
O=C(COC(=O)c1ccc2ccccc2c1)NCCCc1ccccc1	-8	-1	x	3	-0.54	3
Cc1ccc(/C=C2\SC(=S)N(c3c(C)n(C)n(-c4ccccc4)c3=O)C2=O)cc1	x	7.6*	x	x	-0.32	x
CCCCCCN1C2=NCCN2c2ccccc21	1	-4	7	-7	1.5	0
